Test results published in PubChem BioAssay (NCI).
About 83,000 compounds went through this panel and 20% of them were active in at least one assay; those are over-represented in the sample as a whole.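 96-well plates, one dose, 48 hours. Percent growth reported; active if below 10.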 Calls of active or inactive are those of the source.

Tests used:
Assay in all cases: NCI-60 one-dose screen, 48 h (100 = growth as untreated, 0 = no growth, -100 = all killed)
Conditions in all cases: 10 µM unless noted
SK-MEL-2 melanoma = system: SK-MEL-2 melanoma
EKVX NSCLC = system: EKVX NSCLC
SN12C renal = system: SN12C renal
UO-31 renal = system: UO-31 renal
TK-10 renal = system: TK-10 renal
ACHN renal = system: ACHN renal
CAKI-1 renal = system: CAKI-1 renal
A498 renal = system: A498 renal
CCRF-CEM leukemia = system: CCRF-CEM leukemia
MOLT-4 leukemia = system: MOLT-4 leukemia
SR leukemia = system: SR leukemia
RPMI-8226 leukemia = system: RPMI-8226 leukemia
OVCAR-8 ovarian = system: OVCAR-8 ovarian
OVCAR-5 ovarian = system: OVCAR-5 ovarian
OVCAR-4 ovarian = system: OVCAR-4 ovarian
SK-OV-3 ovarian = system: SK-OV-3 ovarian
IGROV1 ovarian = system: IGROV1 ovarian
HS 578T breast = system: HS 578T breast
NCI/ADR-RES ovarian = system: NCI/ADR-RES ovarian

Measured: growth

CCN(CC)c1ccc(/C=N/NC(=O)c2ccc(S(N)(=O)=O)cc2)cc1
inactive: SK-MEL-2 melanoma 38.7% | EKVX NSCLC 23.6% | SN12C renal 35.9% | UO-31 renal 13.3% | TK-10 renal 42.9% | ACHN renal 14.6% | CAKI-1 renal 23% | A498 renal 44.3% | CCRF-CEM leukemia 15.4% | MOLT-4 leukemia 14.2% | SR leukemia 14.1% | RPMI-8226 leukemia 34.3% | OVCAR-8 ovarian 14.6% | OVCAR-5 ovarian 46.7% | OVCAR-4 ovarian 30.4% | SK-OV-3 ovarian 35.5% | IGROV1 ovarian 19.9% | HS 578T breast 64.1% | NCI/ADR-RES ovarian 53.8%

CN1CCN(c2ccc(C(=O)/C=C/c3cc(F)cc(C(F)(F)F)c3)cc2)CC1
inactive: SK-MEL-2 melanoma 117% | EKVX NSCLC 88.9% | SN12C renal 75.7% | UO-31 renal 53.3% | TK-10 renal 144% | ACHN renal 67.9% | CAKI-1 renal 51.5% | A498 renal 96.9% | CCRF-CEM leukemia 14.1% | MOLT-4 leukemia 46.8% | SR leukemia 17.5% | RPMI-8226 leukemia 11.2% | OVCAR-8 ovarian 65.2% | OVCAR-5 ovarian 115% | OVCAR-4 ovarian 71.8% | SK-OV-3 ovarian 109% | IGROV1 ovarian 77.9% | HS 578T breast 100% | NCI/ADR-RES ovarian 59%

C/C(=C(/C)C1CC1CCNC1CCC(NC(=O)OC(C)(C)C)CC1)c1ccccc1 (configuration not stated)
active: SR leukemia -25.5% | RPMI-8226 leukemia 2.74%
inactive: SK-MEL-2 melanoma 95.9% | EKVX NSCLC 73.7% | SN12C renal 76.2% | UO-31 renal 63.8% | TK-10 renal 108% | ACHN renal 87.1% | CAKI-1 renal 53.6% | A498 renal 78% | CCRF-CEM leukemia 54% | MOLT-4 leukemia 61.9% | OVCAR-8 ovarian 81.6% | OVCAR-5 ovarian 84.4% | OVCAR-4 ovarian 78.5% | SK-OV-3 ovarian 88.8% | IGROV1 ovarian 72.1% | HS 578T breast 84.1% | NCI/ADR-RES ovarian 75.7%

C#Cc1nc(/C=C/CCCCCCC(=O)NO)cs1
inactive: SK-MEL-2 melanoma 96.1% | EKVX NSCLC 89.5% | SN12C renal 90.3% | TK-10 renal 31.6% | A498 renal 73.9% | OVCAR-8 ovarian 31.8% | OVCAR-5 ovarian 59.3% | OVCAR-4 ovarian 47.2% | SK-OV-3 ovarian 88.8% | HS 578T breast 80% | NCI/ADR-RES ovarian 24.9%
active: UO-31 renal -93.1% | ACHN renal -39.1% | CAKI-1 renal -11.4% | CCRF-CEM leukemia -39.3% | MOLT-4 leukemia -14% | SR leukemia -39.9% | RPMI-8226 leukemia -12.7% | IGROV1 ovarian -80.3%

O=C1Nc2ccccc2/C1=N\c1nnc(-c2ccccc2)o1
inactive: SK-MEL-2 melanoma 96.4% | EKVX NSCLC 67.9% | SN12C renal 104% | UO-31 renal 75.5% | TK-10 renal 224% | ACHN renal 88.2% | CAKI-1 renal 88.2% | A498 renal 90.7% | CCRF-CEM leukemia 96.2% | MOLT-4 leukemia 96.7% | SR leukemia 105% | RPMI-8226 leukemia 101% | OVCAR-8 ovarian 102% | OVCAR-5 ovarian 106% | OVCAR-4 ovarian 98.7% | SK-OV-3 ovarian 82.5% | IGROV1 ovarian 72.1% | HS 578T breast 90.1% | NCI/ADR-RES ovarian 95.6%

COc1cc(/C=C2/C(=O)Nc3ccc(Cl)cc32)ccc1OCc1ccc(Cl)cc1
inactive: SK-MEL-2 melanoma 107% | EKVX NSCLC 88.5% | SN12C renal 88.9% | UO-31 renal 74.3% | TK-10 renal 129% | ACHN renal 52.7% | CAKI-1 renal 83.3% | A498 renal 93.4% | CCRF-CEM leukemia 69.5% | MOLT-4 leukemia 76.7% | SR leukemia 41.9% | RPMI-8226 leukemia 100% | OVCAR-8 ovarian 91.2% | OVCAR-5 ovarian 96.7% | OVCAR-4 ovarian 20.3% | SK-OV-3 ovarian 110% | IGROV1 ovarian 77.3% | HS 578T breast 94.1% | NCI/ADR-RES ovarian 88.3%

NC1[C@H]2CN(c3cnc(C(=O)Nc4cc(F)cc5cccnc45)cn3)C[C@@H]12 (some centres not stated)
inactive: SK-MEL-2 melanoma 92.5% | EKVX NSCLC 82.1% | SN12C renal 69.8% | UO-31 renal 44.6% | TK-10 renal 87.7% | ACHN renal 32.5% | CAKI-1 renal 49.9% | A498 renal 75.4% | CCRF-CEM leukemia 30% | MOLT-4 leukemia 18.1% | RPMI-8226 leukemia 68.9% | OVCAR-8 ovarian 87.7% | OVCAR-5 ovarian 77.3% | OVCAR-4 ovarian 17.4% | SK-OV-3 ovarian 93.2% | IGROV1 ovarian 29.4% | HS 578T breast 77.2% | NCI/ADR-RES ovarian 85.3%
active: SR leukemia 8.36%

Cc1ccccc1N1CCN(C2=C(Cl)C(=O)c3ncccc3C2=O)CC1
inactive: SK-MEL-2 melanoma 81.1% | EKVX NSCLC 95.4% | SN12C renal 70.1% | TK-10 renal 68.7% | CAKI-1 renal 25.4% | A498 renal 111% | MOLT-4 leukemia 10.4% | RPMI-8226 leukemia 11.5% | OVCAR-8 ovarian 70% | OVCAR-5 ovarian 98.4% | OVCAR-4 ovarian 59% | SK-OV-3 ovarian 95.8% | IGROV1 ovarian 77.3% | HS 578T breast 57.4% | NCI/ADR-RES ovarian 73.7%
active: UO-31 renal 2.66% | ACHN renal -22.6% | CCRF-CEM leukemia 0.314% | SR leukemia -24.1%
